Screens: PubChem, National Center for Advancing Translational Sciences (NCATS)
LASV entry inh – qHTS for Inhibitors of binding or entry into cells for Lassa Virus; Lassa virus pseudotype entry inhibition, cell reporter; Potency, µM (highest dose often 37.9 µM), for the others: at the top dose activity change, negative = inhibition, usual class: inhibitors; 1.2% of 300,000 active; calls by dose curve; tested in HEK293 cells; further: potency means the concentration at half of the fitted maximal effect; on the % scale 0 is the no-effect control and ±100 the full control effect; nearly all actives have a fitted effect of over 50% in size
VACV Venus inh – qHTS for Stage-Specific Inhibitors of Vaccinia Orthopoxvirus: Venus Reporter Primary qHTS. 0.46% of 330,000 active. Potency, µM (doses to about 36.5 µM), for inactives: at the highest dose activity change, negative = inhibition, most hits filed as inhibitors. Vaccinia virus Venus reporter expression, fluorescence; calls by dose curve; tested in A549 cells; further: potency means the concentration at half of the fitted maximal effect; on the % scale 0 is the no-effect control and ±100 the full control effect; nearly all actives have a fitted effect of over 30% in size
MARV entry inh – qHTS for inhibitors of binding or entry into cells for Marburg Virus | Marburg virus pseudotyped entry inhibition, cell reporter | Potency, µM (highest dose often 37.8 µM), without a hit: at the highest dose activity change, negative = inhibition, most hits filed as inhibitors | 1.8% of 300,000 active; calls by dose curve; tested in HEK293 cells; further: potency means the concentration at half of the fitted maximal effect; on the % scale 0 is the no-effect control and ±100 the full control effect
VACV mCherry inh – qHTS for Stage-Specific Inhibitors of Vaccinia Orthopoxvirus: mCherry Reporter Primary qHTS | 0.63% of 310,000 active | Potency, µM (top dose mostly 36.5 µM), without a hit: at the highest dose activity change, negative = inhibition, usual class: inhibitors | Vaccinia virus mCherry reporter infection, fluorescence | AID 720579, 2013; calls by dose curve; tested in A549 cells; further: potency means the concentration at half of the fitted maximal effect; on the % scale 0 is the no-effect control and ±100 the full control effect; nearly all actives have a fitted effect of over 35% in size
CHX counter – Cycloheximide Counterscreen for Small Molecule Inhibitors of Shiga Toxin; max response, %; cell reporter, cycloheximide protein synthesis inhibition counterscreen; 12% of 300,000 active; in the data active means max response mostly above about 13%, no sharp cut-off; inactive means mostly below about 14%; further: read at 38.3 µM for the half of the compounds with a filed dose; 0% is about no effect
Shiga inhibitor – A qHTS for Small Molecule Inhibitors of Shiga Toxin. Vero cells, Shiga toxin protein synthesis inhibition reporter. inhibition, % at 38.7 µM. 9.2% of 290,000 active. AID 2315, 2010; in the data active means inhibition mostly above about 28%, no sharp cut-off; inactive means mostly below about 43%; further: 0% is about no effect
Starred values were filed as active, the others as inactive; i = inactive; ? = inconclusive; nt = no result shown; [ ] = remark or other dose. Many of the other results were omitted from the sample, so hits are more common in it than they were.

SMILES	LASV entry inh	VACV Venus inh	MARV entry inh	VACV mCherry inh	CHX counter	Shiga inhibitor
CCc1ccc2nc(/N=C(\N)NC(=O)c3ccccc3)nc(C)c2c1	-5%	-10%	-36%	-11%	1	5
CCOc1ccc(NCc2nnc(SCC(=O)Nc3nc(-c4ccccc4)cs3)n2-c2ccccc2)cc1	-12%	?	?	11µM*	-2	-7
Cn1nc(/C=C/c2ccccc2)ccc1=O	11%	-8%	?	-1%	28*	86*
Cc1ccc(S(=O)(=O)CC(=O)c2ccccc2[N+](=O)[O-])cc1	nt	nt	nt	nt	-2	11
CC(C)c1ccc(C(=O)CC2(O)C(=O)N(CN3CCOCC3)c3ccccc32)cc1 (centres undefined)	16%	-2%	12%	-7%	39*	64*
CCN1/C(=C/c2ccc3ccccc3[n+]2CC)C=Cc2ccccc21	5.6µM*	41%	3.5µM*	nt	-6	-12
Cc1cccc(NC(=O)CSc2nc3ccc(NC(=O)c4ccco4)cc3s2)c1	-7%[46.1 µM]	-5%	?	-7%	nt	nt
CCOc1ccc(N(CC(=O)N/N=C/c2ccccn2)S(=O)(=O)c2ccc(Cl)cc2)cc1	nt	nt	nt	nt	2	2
Cn1c(=O)n(C)c2cc(NC(=O)c3cc4ccccc4o3)ccc21	0%	-13%	14%	-1%	33*	89*
COc1cc(/C=N/NC(=O)c2ccc3c(c2)OCCO3)c(Br)c(Br)c1O	nt	nt	nt	nt	32*	30
CCCN1Cc2cccc(C(=O)Nc3ccc(-c4nc5ccccc5[nH]4)cc3)c2C1=O	9%	-6%	3%	-18%	18*	8
CCN(CC)CCOc1ncnc2c1oc1ccccc12	-4%	nt	23%	nt	-4	-6
COc1ccccc1/C=C/C=N/NC(=O)c1ccco1	14%[46.1 µM]	-20%	1%[46.1 µM]	-2%	32*	78*
COCC(C)(C)COS(N)(=O)=O	nt	-13%	nt	i	-2	-6
N#Cc1ccccc1CSc1ccc(-c2nc3ccccc3[nH]2)cn1	-9%	0%	?	-4%	47*	79*
O=C(OCC(=O)N1CCc2ccccc2C1)c1cccs1	-14%	-11%	3%[14.2 µM]	-3%	47*	77*
COC(=O)C(C)(C)ONC(=O)Nc1ccc([N+](=O)[O-])cc1	-3%[46.1 µM]	-7%	-5%[46.1 µM]	i	12	18
O=[N+]([O-])c1ccccc1CN1CCN(Cc2ccc3ccccc3c2)CC1	nt	nt	nt	nt	4	7
C/C(=N/NC(=O)c1ccco1)c1ccc(Br)s1	nt	nt	nt	nt	26*	35*
Cc1ccc(C(=O)Nc2ccc(CC(=O)O)cc2)o1	-5%	nt	-11%	nt	8	-8
O=C(c1ccc([N+](=O)[O-])cc1[N+](=O)[O-])N1CCCC1	-11%[46.1 µM]	-4%	1%[46.1 µM]	-25%	-2	-5
CS(=O)(=O)N(CC(=O)N1CCCC1)c1ccccc1F	20%[46.1 µM]	-3%	1%[46.1 µM]	-3%	-2	-3
Oc1ccc(N=Nc2n[nH]c(-c3ccc(Br)cc3)n2)cc1	?	?	?	?	20*	24
CCc1ccc(C(=O)Nc2ccc3c(c2)n(C)c(=O)n3C)cc1	-1%	-17%	15%	-19%	12*	nt
C=CCn1c(=N)c(S(=O)(=O)c2ccc(C)c(C)c2)cc2c(=O)n3ccccc3nc21	nt	nt	nt	nt	-2	-5
SMILES	LASV entry inh	VACV Venus inh	MARV entry inh	VACV mCherry inh	CHX counter	Shiga inhibitor
COc1cc(OC)c2c(-c3cccc(-c4ccc(OC(F)(F)F)cc4)c3)cc(=O)oc2c1	nt	-8%	nt	-7%	11	5
Oc1ccc(Cl)cc1CNc1ccccn1	?	-17%	4%[46.1 µM]	i	15*	52
CCOC(=O)CSc1nc2ccc(NC(=O)COc3ccccc3)cc2s1	-5%[46.1 µM]	2%	-1%[46.1 µM]	-9%	nt	nt
CCOc1ccc(C=Nc2cccc3ncccc23)cc1	nt	nt	nt	nt	7	16
COc1ccc2nc(Nc3ccccc3)sc2c1	?	-15%	?	-17%	30*	60*
c1ccc(CSc2n[nH]c(-c3ccco3)n2)cc1	?	nt	16%	nt	20*	81*
